Data from PubChem BioAssay AID1481 (The Scripps Research Institute Molecular Screening Center, 2009).
Out of some 220,000 compounds screened, about 920 (0.42%) were called active. No stated cut-off is given here; in the data, active means inhibition above about 15%; inactive means the rest. Shown is part of a subset that was picked to be rich in actives.

The compounds below were run against Transitional endoplasmic reticulum ATPase (Homo sapiens) (UniProt P55072) (assay: inhibitors of human p97 ATPase, primary screen, biochemical (AID 1481;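 further: 0% = DMSO vehicle and 100% = wells lacking enzyme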)). Conditions: recombinant p97 ATPase, Kinase-Glo ATP luminescence, 3 h; at 8 µM; stronger effect = higher value.
Transitional endoplasmic reticulum ATPase (Homo sapiens), sequence (P55072 whole entry, looked up): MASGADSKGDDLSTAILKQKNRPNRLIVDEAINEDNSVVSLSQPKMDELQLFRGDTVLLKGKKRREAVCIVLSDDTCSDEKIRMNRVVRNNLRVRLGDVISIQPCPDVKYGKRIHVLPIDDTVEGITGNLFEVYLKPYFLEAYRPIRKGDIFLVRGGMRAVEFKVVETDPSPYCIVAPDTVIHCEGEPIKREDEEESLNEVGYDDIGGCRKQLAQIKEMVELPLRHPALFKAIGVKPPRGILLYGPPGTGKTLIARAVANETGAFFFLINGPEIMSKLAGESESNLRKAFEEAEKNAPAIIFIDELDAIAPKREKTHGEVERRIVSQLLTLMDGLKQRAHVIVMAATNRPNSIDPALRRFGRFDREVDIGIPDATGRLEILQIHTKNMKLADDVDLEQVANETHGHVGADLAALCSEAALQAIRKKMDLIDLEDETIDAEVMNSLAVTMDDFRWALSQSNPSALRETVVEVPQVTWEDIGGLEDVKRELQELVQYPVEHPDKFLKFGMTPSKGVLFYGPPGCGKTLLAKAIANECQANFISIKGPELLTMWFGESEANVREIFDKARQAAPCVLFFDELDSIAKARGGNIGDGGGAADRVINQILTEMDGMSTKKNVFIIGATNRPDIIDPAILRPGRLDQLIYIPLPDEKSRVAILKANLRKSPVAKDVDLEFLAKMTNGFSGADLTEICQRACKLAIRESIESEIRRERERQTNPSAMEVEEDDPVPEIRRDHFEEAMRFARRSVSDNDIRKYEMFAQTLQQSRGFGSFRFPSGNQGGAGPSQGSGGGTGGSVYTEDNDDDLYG

inhibition, active:
COc1ccc(C(C(=O)NC2CCCCC2)N(C(=O)Cc2c[nH]c3ccccc23)c2ccccc2)cc1OC (centres undefined) 14.6%, Cc1[nH][nH]c(=O)c1C(c1ccc(-c2ccc(Cl)cc2)o1)c1c(C)[nH][nH]c1=O 18.4%, Nc1ccc2nc3c(=O)[nH]c(=S)[nH]c3nc2c1 39.2%, C#CCOCCOCCOCCNc1nc(N2CCN(C(=O)C(Cc3ccc(O)cc3)n3cc(C(N)CC(C)C)nn3)CC2)nc(N2CCN(C(=O)C(Cc3ccc(O)cc3)n3cc(C(N)C(C)CC)nn3)CC2)n1 (centres undefined) 14.7%, CN(C)[C@@H]1C(=O)C(C(N)=O)=C(O)[C@@]2(O)C(=O)C3=C(O)c4c(O)ccc(Cl)c4[C@@H](O)[C@H]3C[C@@H]12 23.4%, CCOc1nc(OCC)nc(-n2cc(-c3ccccc3)nn2)n1 24.2%, Cc1no[n+]([O-])c1COc1ccccc1/C=C1\NC(=S)NC1=O 36%, CC(=O)N1CCc2cc(Br)cc(S(=O)(=O)CCC(=O)Nc3c(C)n(C)n(-c4ccccc4)c3=O)c21 16.1%, C=CCn1c(N)c(C(=O)OCC(C)C)c2nc3ccccc3nc21 21.5%, N#CC1=C(N)Oc2[nH]c(=S)[nH]c(=O)c2C12C(=O)Nc1ccccc12 (centres undefined) 20.7%, CCN(CC)CCNC(=O)CCCCCn1c(=O)[nH]c2cc(C(=O)OC)ccc2c1=O 15%, Clc1ccc(C2=CSC3=Nc4cccc5cccc(c45)N23)cc1 33%, COc1ccc(-c2[nH]ncc2/C=N/NC(=O)c2cc(Br)ccc2O)c(OC)c1 19.8%, Cc1cc(C)c2c(n1)nn1c(-n3ccnc3)cc(C)nc21 31.7%, Oc1c(Cl)cc(Cl)c(Cl)c1Cc1c(O)c(Cl)cc(Cl)c1Cl 31.6%

inhibition, inactive:
NC(N)=N/N=C/c1ccc(Cl)c([N+](=O)[O-])c1 4.25%, CCOc1cc(-c2cc(-c3ccc(OC)cc3)nc(N)c2C#N)ccc1O 2.46%, COc1ccc(NC(=O)/C(Cl)=C(/Cl)S(=O)Cc2ccc(C)cc2)cn1 (centres undefined) 10.7%, S=c1[nH]nc(-c2ccc(Cl)cc2)n1CC1CCCO1 (centres undefined) -0.03%, Cc1ccc(S(=O)(=O)CC(=O)Nc2c(C)n(C)n(-c3ccccc3)c2=O)cc1 0.73%, Cc1ccc(NC(=O)NC2CCCCC2)cc1S(=O)(=O)N1CCOCC1 1.18%, C/C(CC(=O)Nc1ccc(Cl)cc1)=N\NC(=O)C(=O)NCCO 2.21%, Cc1cc(C(=O)NNC(=O)c2cccc(S(=O)(=O)N3CCOCC3)c2)c2ccccc2n1 -3.18%, CCC1CCCCN1S(=O)(=O)Cc1ccccc1Cl (centres undefined) 2.1%, CC(CC(=O)Nc1ccccc1)n1ccnc1 (centres undefined) -4.72%, COc1ccccc1N1CCN(C(=O)C(=O)N/N=C/c2ccccc2F)CC1 0.1%, CCC(=O)OCCNc1nc(-c2ccccc2)nc2ccccc12 4.18%, O=C(c1ccc(OC2CCN(C(=O)c3cccnc3)CC2)cc1)N1CCCCCC1 -2.04%, Cc1cc(C)c(NC(=O)CN2C(=O)NC(Cc3ccccc3)C2=O)c(C)c1 (centres undefined) -0.65%, O=C(CSc1nc2ccc([N+](=O)[O-])cc2[nH]1)c1ccc(Cl)cc1 2.81%, O=C(NCCc1ccccc1)Oc1ccc(Cl)cc1 -1.73%, COc1ccc(NC(=S)Nc2ccccc2Cl)cn1 2.95%, Cc1cc(C)c2c(n1)nn1c(N3CCN(c4cccc(Cl)c4)CC3)cc(C)nc21 -0.34%, C=CCNCCCCOc1ccccc1 -1.97%, O=C1N(c2ccc(Cl)cc2)C(c2ccc(Cl)cc2)N2CCCN12 (centres undefined) 4.79%, CC(Oc1ccccc1F)C(=O)NN (centres undefined) -4.14%, Cn1c(N)cc(-c2ccc(F)cc2)c(C#N)c1=O -2.35%, Cc1cc(Nc2ccc(N3CCOCC3)cc2)c2cccc(C)c2n1 4.03%, CC(C)Cn1c(N)c(C(=O)NCc2cccs2)c2nc3ccccc3nc21 4.74%, Cc1cc(C)c2cc(CN(Cc3cccs3)Cc3nnnn3CC3CCCO3)c(=O)[nH]c2c1 (centres undefined) -6.18%, O=C(N/N=C/c1ccc([N+](=O)[O-])o1)c1cccc(S(=O)(=O)N2CCOCC2)c1 -1.08%, CC(=O)Nc1ccc(S(=O)(=O)Nc2ccc(-c3ccc4nnc(C)n4n3)cc2)cc1 0.45%, CCc1nn(CCCN2CCN(c3cccc(Cl)c3)CC2)c(=O)n1CCOc1ccccc1 -5.07%, Cc1ccc(C(=O)NC2CC(C)(C)NC(C)(C)C2)c(C)c1 -2.82%, Cc1ccc(C(=O)N/C(=C/c2cccs2)C(=O)N2CCCCC2)cc1 1.51%, COc1cc(S(=O)(=O)N2CCOCC2)ccc1NC(=O)COc1ccc(N(C)S(=O)(=O)c2ccc(C)cc2)cc1 10.4%, COC(=O)CNc1nc(Cl)nc(N2CCC(C)CC2)n1 -3.6%, Cn1sc(=O)c2cc(S(=O)(=O)NC3CC3)ccc21 13.5%, Fc1ccc(CNCc2ccc(Br)cc2)cc1 9.11%, CCC(C)CN1CCC(CO)(Cc2ccccc2Cl)CC1 (centres undefined) -5.42%, COc1ccccc1N1CC(O)=C(c2nc3ccccc3s2)C1=N 6.21%, N#Cc1c(-c2ccc(F)cc2)nc(-c2ccccc2)[nH]c1=O 1.67%, COc1ccnc(Oc2ccccc2)c1-c1ncn[nH]1 2.16%, Cc1[nH][nH]c(=O)c1C(c1ccc2c(c1)OCO2)c1c(C)[nH][nH]c1=O -1.45%, COc1ccc(C(=O)O/N=C(\N)Cc2ccc(Cl)cc2Cl)cc1OC -0.33%, CN(C)c1ccc(/C=C/C(=O)c2ccc(C(C)(C)C)cc2)cc1[N+](=O)[O-] 3.04%, CC(C)(C)c1cnnn1-c1ccc([N+](=O)[O-])cc1 4.98%, Cc1nn(-c2ccccc2)c2c1C(c1ccc(F)cc1)C(C#N)=C(N)O2 (centres undefined) -4.19%, CC(=O)c1cc(C#N)c(N2CCCCC2)nc1C -1.2%, CC(=O)Nc1nc2c(s1)C(=O)NCC(C)(C)C2 0.86%, C=CCc1cccc2cc(C(=O)NC3CCCC3)c(=O)oc12 1.22%, O=C(NCCc1ccccn1)c1cccnc1Oc1ccc(Cl)cc1 -3.2%, Cc1cc(C)n2nc(C(=O)NC(C)(C)C)nc2n1 -8.48%, COc1cc(C(=O)Nn2c(O)c(C3=c4ccccc4=NC3=O)sc2=S)ccc1O 4.86%, COc1ccccc1CNC(=O)Cn1c(=O)oc2cc(Cl)ccc21 -2.55%, COC(=O)c1scc(S(=O)(=O)C(C)(C)C)c1-n1cccc1 3.92%, OCCNc1nc2ccccc2n1-c1ncnc2sc3c(c12)CCC3 -5.39%, CS(=O)(=O)N1CCC(C(=O)N2CCN(c3ccccc3)CC2)CC1 1.55%, O=C(CCCn1c(=O)[nH]c2cc(Cl)ccc2c1=O)NCCN1CCN(c2ccccc2)CC1 1.79%, CN1C(=O)C(CC(=O)Nc2ccccc2)S/C1=N/c1nccs1 (centres undefined) 6.76%, Cc1cc(C)cc(NC(=O)N(C)Cc2ccccc2)c1 -0.6%, Oc1ccc2ccccc2c1C=Nc1ccccc1 4.59%, O=C(Nc1ccc2c(c1)OCCO2)C(c1ccc(F)cc1)N1CCCCC1 (centres undefined) -0.16%, CCOC(=O)CCCN1CC(O)=C(c2nc3ccccc3s2)C1=N -8.77%, COc1ccc(/C=N/N=C2/C(=O)Nc3ccccc32)cc1O -3.95%, CSc1ccccc1NC(=O)CN(C)CC(=O)Nc1cccc(Br)c1 -6.18%, COc1ccccc1NC(=O)c1cc(Cl)nc2ccccc12 5.78%, O=C(COc1ccc(/C=N/NS(=O)(=O)c2ccccc2)cc1)NCCc1ccccc1 0.13%, O=C(Nc1nnc(CCN2CCCCC2)s1)c1cccc(Cl)c1 2.22%, COc1ccc2c(c1)CCc1cn3ncc(C#N)c3nc1-2 7.2%, Cc1ccc(NC2(C#N)C(=O)Nc3ccccc32)cc1 (centres undefined) 2.18%, COc1ccc(N2CCC(CNC(=S)Nc3c(C)cccc3C)C2)cc1 (centres undefined) 1.49%, CCOc1ccc(C(c2c(C)[nH][nH]c2=O)c2c(C)[nH][nH]c2=O)cc1OCC -3.3%, CCN1C(=O)/C(=c2\s/c(=C3\Sc4ccccc4N3C)c(=O)n2C)N(C)C1=S 2.09%, O=C(Nc1ccccc1Cl)c1ccc2nsnc2c1 2.33%, O=C(NC(=O)N1CCOCC1)c1ccccc1 5.31%, CN(C)c1ccc(NC(=O)CSc2n[nH]c(-c3ccco3)n2)cc1 -3.13%, CN1CCC(=NNC(=O)c2ccc(N(Cc3ccc(Cl)cc3)S(C)(=O)=O)cc2)CC1 -1.22%, O=[N+]([O-])c1cc([N+](=O)[O-])c2cccnc2c1O -0.5%
